# Reference: PubChem BioAssay AID652115 (Broad Institute, 2013)
# The whole screen tested about 330,000 compounds, of which about 3,800 (1.2%) were called active. For the sample, actives were picked, then their nearest neighbours and some compounds at random. Values without a mark were called inactive. No stated cut-off is given here; in the data, active means inhibition above about 15%; inconclusive means no clear call, values can overlap the other calls; inactive means below that.
# Molecular target: NAD-dependent protein deacylase sirtuin-5, mitochondrial (Homo sapiens) (UniProt Q9NXA8)
# Assay: blockers of sirtuin-5 deacylase activity – biochemical, fluorescence imaging, single point, set 5, primary screen (AID 652115)
# Details: Purified SirT5, succinyl-peptide AMC, trypsin-coupled fluorescence; at 15 µM; active compounds read high
# Sequence of NAD-dependent protein deacylase sirtuin-5, mitochondrial (Homo sapiens) (Q9NXA8 whole entry, looked up): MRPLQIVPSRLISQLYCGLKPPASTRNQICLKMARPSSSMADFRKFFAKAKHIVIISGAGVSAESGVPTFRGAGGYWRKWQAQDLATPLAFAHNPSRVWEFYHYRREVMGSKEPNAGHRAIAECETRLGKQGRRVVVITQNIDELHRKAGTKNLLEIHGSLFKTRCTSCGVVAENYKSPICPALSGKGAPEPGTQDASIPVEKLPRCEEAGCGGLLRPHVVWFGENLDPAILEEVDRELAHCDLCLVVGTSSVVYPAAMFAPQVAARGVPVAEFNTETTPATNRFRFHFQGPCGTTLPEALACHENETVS
row,Compound,inhibition
1,Cc1c(C(=O)NCC2CCCO2)sc2nc(-c3ccccc3)cn12 (stereo unspecified),-9.93%
2,CN1c2ccc(C3=CCCCC3)cc2[C@@H]2[C@@H](CCN2C(=O)Nc2cc(F)ccc2F)[C@@H]1CO,1.41%
3,C[C@@H]1CN([C@H](C)CO)S(=O)(=O)c2ccc(/C=C/c3ccccc3)cc2O[C@@H]1CN(C)C(=O)Nc1ccc(F)cc1,0.2%
4,O=[N+]([O-])c1ccc2c(c1)Nc1nc3ccccc3nc1N2,1.03%
5,COc1ccc(C2C3=C(CCCC3=O)N(CC(=O)O)C3=C2C(=O)CCC3)cc1,-6.31%
6,CCCC#Cc1ccc([C@@H]2[C@@H](CO)N3C(=O)CN(C(=O)Nc4cccc(F)c4)C[C@H]23)cc1,6.12%
7,Cn1c(CC(=O)Nc2ccc(F)cc2)nnc1SCC(=O)NC1CCCCC1,0.115%
8,N#Cc1c(C(F)(F)F)cc(-c2cccs2)nc1N1CCCCC1,5.73%
9,Cc1ccccc1NC(=O)c1cnn(-c2ccccc2)c1NC(=O)c1ccco1,3.74%
10,C[C@@H]1CN([C@H](C)CO)C(=O)CCCn2cc(nn2)CO[C@@H]1CN(C)Cc1ccccc1C(=O)O,-0.401%
11,O=C(COC(=O)c1ccc(Br)o1)NC12CC3CC(CC(C3)C1)C2,15.6% (active)
12,C[C@@H]1CN([C@@H](C)CO)C(=O)c2cc(C#C[C@@H](C)O)cnc2O[C@H]1CN(C)CC1CCOCC1,-2.03%
13,Cc1ccc(S(=O)(=O)N(Cc2cc3ccccc3[nH]c2=O)CC2CCCO2)cc1 (stereo unspecified),23.6% (active)
14,COCC(=O)N(C)C[C@@H]1Oc2cc(C#CCC(C)C)ccc2S(=O)(=O)N([C@@H](C)CO)C[C@@H]1C,15.3% (active)
15,CN1C(=O)c2cc(NC(=O)C3CCOCC3)ccc2OC[C@@H]2O[C@H](CC(=O)NCc3ccccc3F)CC[C@H]21,-13.7%
16,C[C@@H]1CN([C@H](C)CO)C(=O)c2cc(NC(=O)C3CC3)ccc2O[C@@H]1CN(C)C,-4.11%
17,COc1cc(C2C3=C(CCCC3=O)OC3=C2C(=O)CCC3)ccc1OCC(=O)Nc1ccccc1,1.24%
18,C=C[C@H](OC)[C@@H](O)c1ccc(OC)c(O)c1,-1.66%
19,CCc1nnc(NS(=O)(=O)c2ccc(NC(=S)NC(=O)/C=C/c3cccs3)cc2)s1,9.43%
20,Cc1ccccc1S(=O)(=O)N[C@H]1CC[C@H](CCn2cc(-c3ccc(F)cc3)nn2)O[C@H]1CO,-0.59%
21,CCCN1[C@H](C(=O)N[C@H](C)c2ccccc2)[C@@H](CO)[C@@H]2Cn3c(ccc(-c4ccccc4)c3=O)[C@@H]21,-2.75%
22,O=S1(=O)CC(N2CCN(CCO)CC2)CN1Cc1cn(Cc2cccc(Cl)c2)nn1 (stereo unspecified),-5.71%
23,O=C(N/N=C/c1ccco1)c1csc2c1CCCC2,15.8% (active)
24,C[C@@H]1CN([C@H](C)CO)C(=O)c2cc(-c3cccc(F)c3)cnc2O[C@H]1CN(C)C(=O)Nc1ccccc1F,4.47%
25,COCC(=O)N1CC(=O)N2[C@H](C1)[C@H](c1ccc(C#CC3CCCCC3)cc1)[C@@H]2CO,-2.8%
26,O=C(C[C@@H]1CC[C@@H]2[C@H](COC[C@H](O)CN2S(=O)(=O)c2ccc(Oc3ccccc3)cc2)O1)NCCN1CCCCC1,-3.74%

row,Compound,inhibition
1,COCC#Cc1ccc2c(c1)O[C@@H](CN(C)S(C)(=O)=O)[C@H](C)CN([C@H](C)CO)S2(=O)=O,-0.381%
2,CC1COc2ccccc2N1C(=O)c1ccc(F)cc1 (stereo unspecified),22.7% (active)
3,O=C(NCCCc1ccccc1)C1CCC(=O)N(CCc2ccc(Cl)cc2)C1 (stereo unspecified),-3.16%
4,COc1cccc(S(=O)(=O)N[C@H]2CC[C@@H](CCN)O[C@H]2CO)c1,0.762%
5,CC(C)c1ccc(C=NNc2ccc([N+](=O)[O-])cn2)cc1,1.24%
6,O=C(C[C@@H]1C[C@@H]2c3cc(NC(=O)Nc4ccc(F)cc4)ccc3O[C@@H]2[C@H](CO)O1)NCC(F)(F)F,-3.74%
7,Cc1ccc(NC(=O)C2CC(=O)N(c3ccc4c(c3)OCCO4)C2)cc1S(=O)(=O)N1CCCCCC1 (stereo unspecified),15.7% (active)
8,Cc1sc2c(c1C)c(=O)n(-c1ccccc1)c(=O)n2CC(=O)NCC1CCCO1 (stereo unspecified),-4.65%
9,COc1ccc(CN(C)C[C@H]2Oc3c(NS(=O)(=O)c4ccc(Cl)cc4)cccc3C(=O)N([C@H](C)CO)C[C@@H]2C)cc1,-1.84%
10,CCN(c1ccccc1)S(=O)(=O)c1ccc(OCC(=O)N2CCCC2)cc1,-0.147%
11,Cc1scc(C(=O)NNC(=S)NCC(C)C)c1C,-4.94%
12,CO[C@@H]1CC[C@@H]2CCOc3c(C#N)cccc3C(=O)N(C)C[C@@H](C)C(=O)N(C)C[C@@H]1O2,0.964%
13,Cc1ccc(S(=O)(=O)N(C)C[C@@H]2OCCCC[C@@H](C)Oc3ccc(NS(=O)(=O)c4ccccc4)cc3C(=O)N([C@H](C)CO)C[C@@H]2C)cc1,15%
14,C[C@H]1CN([C@@H](C)CO)C(=O)c2cc(NS(C)(=O)=O)ccc2O[C@H]1CN(C)C(=O)Nc1ccc(C(F)(F)F)cc1,-4.07%
15,CC(=O)NCc1ccc(-c2csc(NC(=O)CCCc3nc4ccccc4c(=O)[nH]3)n2)cc1,-2.85%
16,CC(Sc1nnc(CNC(=O)c2ccccc2F)n1C)C(=O)Nc1nccs1 (stereo unspecified),-2.13%
17,CC(C)CN(C(=O)c1cccc(S(=O)(=O)N2CCCCC2)c1)C1CCS(=O)(=O)C1 (stereo unspecified),-1.89%
18,CCN(CCn1cccn1)C(=O)CC1C(=O)NCCN1Cc1cccc(OC)c1OC (stereo unspecified),16.5% (active)
19,CCc1nnc(NC(=O)CCC(=O)N2CCN(c3cc(C)ccc3C)CC2)s1,18.5% (active)
20,CN(C)C(=O)[C@@H]1[C@@H](CO)[C@@H]2Cn3c(ccc(-c4ccncc4)c3=O)[C@H]1N2C(=O)NC1CCCC1,-68%
21,CC(C)CC#Cc1ccc2c(c1)O[C@@H](CN(C)C(=O)Nc1ccccc1F)[C@@H](C)CN([C@@H](C)CO)S2(=O)=O,18.7% (active)
22,C[C@H](CO)N1C[C@H](C)[C@@H](CN(C)S(C)(=O)=O)OCCCC[C@H](C)Oc2ccc(NC(=O)Nc3cccc4ccccc34)cc2C1=O,-3.3%
23,COc1ccc(-c2nc(N)ncc2-c2ccc(Cl)cc2)c(O)c1,-4.03%
24,C[C@@H]1CN([C@@H](C)CO)S(=O)(=O)c2ccc(C#CCC3CCCC3)cc2O[C@H]1CN(C)Cc1ccc(C(=O)O)cc1,17.1% (active)
25,C[C@H](NC(=O)C[C@@H]1CC[C@H](NC(=O)CN2CCOCC2)[C@H](CO)O1)c1ccccc1,-3.17%
26,CC(C)c1cn([C@H]2C[C@@H]3O[C@H](CO)CC[C@@H]3O[C@@H]2CCc2ccc(C#CC3CCCCC3)cc2)nn1,-3.82%

row,Compound,inhibition
1,Cc1ccc(C(=O)N/C(=C\c2ccc(F)cc2)C(=O)NCCN2CCOCC2)cc1,-1.92%
2,COc1ccccc1-n1c(SCC(=O)Nc2cccc(C(=O)O)c2)nnc1-c1ccccc1O,3.18%
3,O=C(Cc1ccccc1)N1C[C@H]2[C@@H](c3ccccc31)[C@H](CO)N2C(=O)c1ccc(F)cc1,0.689%
4,Cc1cc([N+](=O)[O-])ccc1NC1CCCC1,21.2% (active)
5,O=C(C[C@@H]1C=C[C@@H](NC(=O)C2CCC2)[C@H](CO)O1)NCC1CC1,-2.09%
6,COc1ccccc1NC(=O)N[C@H]1C=C[C@H](CC(=O)N[C@@H](C)c2ccccc2)O[C@H]1CO,-1.94%
7,Cc1ccc(S(=O)(=O)N(C)C[C@@H]2OCCCC[C@@H](C)Oc3ccc(NS(=O)(=O)c4ccc(F)cc4)cc3C(=O)N([C@H](C)CO)C[C@H]2C)cc1,19.9% (active)
8,CN(C)Cc1cn(CC[C@H]2CC[C@H](NS(=O)(=O)c3ccccc3)[C@@H](CO)O2)nn1,-3.23%
9,COc1ccc(S(=O)(=O)N(C)C[C@@H]2OCCCC[C@@H](C)Oc3ccc(NS(=O)(=O)c4ccccc4)cc3C(=O)N([C@@H](C)CO)C[C@H]2C)cc1,4.81%
10,COCC(=O)N1CC2(C1)[C@H](c1ccc(-c3cccc(F)c3)cc1)[C@@H](CO)N2C(=O)COC,-3.18%
11,Cc1ccc(N2CC(C(=O)Nc3ccc(S(=O)(=O)N4CCCC4)cc3)CC2=O)cc1C (stereo unspecified),-0.84%
12,O=C(C[C@H]1CC[C@@H](NC(=O)Cc2cccnc2)[C@H](CO)O1)Nc1ccc(-c2ccccc2)cc1,4.12%
13,O=C(COC(=O)c1ccc(O)cc1O)c1ccc2c(c1)OCCO2,19.1% (active)
14,C[C@H](CO)N1C[C@H](C)[C@H](CN(C)CC2CC2)Oc2cc(-c3ccc(F)cc3)ccc2S1(=O)=O,-4.28%
15,O=C(C[C@H]1CC[C@H]2[C@@H](COC[C@@H](O)CN2C(=O)Nc2ccc(C(F)(F)F)cc2)O1)NC1Cc2ccccc2C1,-1.39%
16,CCC(=O)N1CC(=O)N2[C@@H](CO)[C@@H](c3ccc(C#CC4CCCC4)cc3)[C@@H]2C1,-0.876%
17,CC(C)C(=O)Nc1ccc2c3c(cccc13)CC2,18.7% (active)
18,CO[C@H]1CN(C)C(=O)c2cc(NC(=O)Nc3ccccc3F)ccc2OC[C@H](C)N(C)C[C@H]1C,-12%
19,CCCC#Cc1cnc2c(c1)C(=O)N([C@H](C)CO)C[C@H](C)[C@@H](CN(C)C(=O)c1cccnc1)O2,-3.74%
20,CCCNC(=O)N[C@@H]1C=C[C@H](CC(=O)NC2CCC2)O[C@H]1CO,-0.778%
21,Cc1ccc(S(=O)(=O)Nc2ccc3c(c2)C(=O)N([C@@H](C)CO)C[C@@H](C)[C@H](CN(C)Cc2ccc(Cl)c(Cl)c2)OCCCC[C@@H](C)O3)cc1,17.4% (active)
22,CCCc1nnc(NC(=O)CCC(=O)N2CCN(S(=O)(=O)c3ccc(OC)cc3)CC2)s1,1.56%
23,COc1ccc2c3c(n(C)c2c1)[C@H](CO)N(C(C)=O)CC31CN(C(=O)c2cnccn2)C1,-3.27%
24,C[C@H](CO)N1C[C@H](C)[C@H](CN(C)Cc2ccc(C(F)(F)F)cc2)Oc2ccc(NS(C)(=O)=O)cc2C1=O,21.5% (active)
